Source: PubChem BioAssay AID1817 (Sanford-Burnham Center for Chemical Genomics, 2009)
Among all 290,000 compounds or so, about 50 (0.02%) were called active. What follows is part of a selection rich in actives, with near analogues and random picks from the rest. Results with a measured potency or affinity are listed apart. Unmarked numbers belong to inactive results.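 The calls were made as follows: active = displacement of at least 50% at 20 µM, with a fluorescence ratio check between 0.3 and a set limit; inactive = the rest.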

target: E3 ubiquitin-protein ligase SIAH1 (Homo sapiens) (UniProt Q8IUQ4); assay: Siah-1 peptide-binding antagonists, primary screen, biochemical, fluorescence polarization, rhodamine-plectin, uHTS (AID 1817); conditions: Siah-1 / rhodamine-plectin peptide fluorescence polarization; at 20 µM; hits give high values;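 also: plate controls were Siah plus tracer with DMSO for no effect and tracer alone without Siah for full effect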
Sequence (Q8IUQ4 whole entry, looked up): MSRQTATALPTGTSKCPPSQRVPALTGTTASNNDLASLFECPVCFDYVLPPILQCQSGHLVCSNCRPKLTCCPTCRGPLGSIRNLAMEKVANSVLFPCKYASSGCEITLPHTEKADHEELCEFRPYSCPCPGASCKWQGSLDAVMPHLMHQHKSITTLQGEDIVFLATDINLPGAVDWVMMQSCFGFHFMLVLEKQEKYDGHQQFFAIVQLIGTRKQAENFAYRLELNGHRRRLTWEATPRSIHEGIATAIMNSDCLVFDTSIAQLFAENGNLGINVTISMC

| SMILES | displacement |
| --- | --- |
| O=C(NCc1ccccc1)c1cc(-c2cccs2)on1 | -1.2% |
| Oc1ccccc1/C=N/Nc1cccc2cccnc12 | -2.4% |
| Nc1ccc(Br)c2c1C(=O)c1ccccc1C2=O | 7.9% |
| COc1ccc(N2CCN(C(C)C(=O)N3CCc4ccccc43)CC2)cc1 (stereo not given) | -5.4% |
| CCN1CCN(c2cc(N3CCN(C(=O)c4ccco4)CC3)c3c4c(onc24)-c2ccccc2C3=O)CC1 | 51.9% |
| O=c1cc2oc3cc(O)c(O)cc3c(-c3ccccc3[N+](=O)[O-])c-2cc1O | 48.7% |
| CC(C)(C)c1ccc(C(CC(=O)O)NC(=O)Cc2ccc(Cl)cc2)cc1 (stereo not given) | -2.3% |
| CN1CCN(C(=O)c2cn(-c3ccccc3)nc2-c2cccnc2)CC1 | -0.3% |
| CCCn1c(=O)c(C(=O)NCc2ccncc2)c(O)c2ccccc21 | 8.4% |
| O=C(Nc1ccc(Nc2ccncc2)cc1)c1ccc(Nc2ccnc3ccc([N+](=O)[O-])cc23)cc1 | 60% (active) |
| O=C(CCC1CCCC1)N1CCN(C(=O)c2ccco2)CC1 | -6% |
| CCCN1C(=O)/C(=C/c2c(NCCCOCC)nc3c(C)cccn3c2=O)SC1=S | -2.4% |
| O=C(CN1C(=O)N/C(=C\c2ccccc2OCc2ccc(C(=O)O)cc2)C1=O)Nc1ccccc1F | 10.4% |
| Cc1ccccc1Nc1nc(-c2sc(NC(=O)c3ccccc3)nc2C)cs1 | -5.4% |
| Cc1ccc(-n2ncc3c2CC(C)(C)CC3NC(=O)c2ccc[n+]([O-])c2)cc1 (stereo not given) | 4.8% |
| Cc1ccsc1C=Nc1ccc(O)cc1 | 55.3% (active) |
| Cc1ccc(C(=O)Nc2ccc(Oc3ccc(C(=O)O)c(C(=O)O)c3)cc2)cc1C | -3% |
| CN(CC(=O)Nc1cccc(F)c1)C(=O)c1ccc(-c2ccc(Cl)cc2)o1 | 4.6% |
| COc1cc(/C=C(\C#N)c2nc(-c3cc4ccccc4oc3=O)cs2)ccc1O | 2.9% |
| Cc1ccc(S(=O)(=O)N2CCN(c3cccc(C)c3)CC2)cc1 | 12.1% |
| O=C(O)Cn1c(=S)sc2ccccc21 | -2.4% |
| COc1cc(S(=O)(=O)NC(C)C)ccc1Cl | 3% |
| O=C(O)c1ccc(NS(=O)(=O)c2ccc(C(=O)Nc3ccccc3)cc2)cc1 | -5.7% |

| SMILES | displacement |
| --- | --- |
| O=C(NN1C(=O)C2C(C1=O)C1C=CC2C12CC2)c1ccncc1 (stereo not given) | 0.7% |
| CN1C(=O)NC(c2cccc([N+](=O)[O-])c2)C2=C1CCCC2=O (stereo not given) | 3% |
| COc1ccc(CCC(=O)Nc2ccc(S(=O)(=O)N3CCOCC3)cc2)cc1 | 1.9% |
| CCO/C=C1/C(=O)N(Cc2ccccc2)C(=O)c2ccccc21 | 55.6% (active) |
| Cn1cc(NC(=O)OCc2ccc(Cl)cc2)c(C(F)(F)F)n1 | 1.5% |
| Cc1ccc(/C=c2\s/c(=C(/C#N)C(=O)N3CCCC3)n(Cc3ccco3)c2=O)s1 | -3% |
| CC(C)(C)C(=O)Nc1ccc(C(=O)Nc2cccc(Oc3ccc(C(=O)O)c(C(=O)O)c3)c2)cc1 | 24% |
| CCCCNC1=CC(=O)C(=O)c2ccccc21 | 60% (active) |
| O=C(Nc1ccc(Br)cc1)c1ccc(N2C(=O)C3CC=C(Cl)CC3C2=O)cc1 (stereo not given) | -0.2% |
| CCOC(=O)N1CCN(c2cc(NCCC(=O)O)c3c4c(onc24)-c2ccccc2C3=O)CC1 | 16.7% |
| CC12CCC(C(=O)NCc3ccco3)(OC1=O)C2(C)C (stereo not given) | 1.5% |
| C=CCNC(=S)Nc1ccc2nc(C)c(C)nc2c1 | 3.4% |
| CCOC(=O)c1cccc(NC(=O)CSc2nnc(C)n2Cc2ccccc2)c1 | -0.6% |
| CN(CCOc1ccccc1)S(=O)(=O)c1ccc2oc3ccccc3c2c1 | 2.8% |
| CC12CCC(C(=O)N(NC(=O)c3ccc(O)cc3)C1=O)C2(C)C (stereo not given) | -2.6% |
| O=C(O)c1nc(-c2ccccc2)n(-c2cccc(C(F)(F)F)c2)n1 | -2.9% |
| Cc1oc2cc(O)ccc2c(=O)c1-c1ccccc1 | 8.8% |
| CCN(CC)CCOC(=O)c1ccc(N/C=C(/C#N)c2nc(-c3ccc(OC)cc3)cs2)cc1 | 8.3% |
| CCOCCCNc1nc2c(C)cccn2c(=O)c1/C=C1\SC(=S)N(C(C)CC)C1=O (stereo not given) | 53.2% (active) |
| O=C(CSCc1nc2scc(-c3cccs3)c2c(=O)[nH]1)Nc1ccccn1 | -4.4% |
| CCc1nnc(NC(=O)c2ccc(COc3ccccc3Cl)o2)s1 | 5.6% |
| COC(=O)c1ccc2c(c1O)C(=O)c1ccccc1C2=O | 71.8% (active) |
